From PubChem
AmpC inh det = inhibitors of E. coli AmpC beta-lactamase with detergent. P00811. Potency, µM (titrated, usually from 28.7 µM), for inactives: at the top dose activity change, negative = inhibition. hit rate 0.09% among 71,000. purified AmpC, nitrocefin hydrolysis with detergent. AID 584; active = well fitted curve in the direction sought with a large enough effect; inconclusive = small, poorly fitted or top-dose-only effect; note: % is set by controls: 0 for no effect and ±100 for the full control effect
Target sequence (P00811 whole entry, looked up): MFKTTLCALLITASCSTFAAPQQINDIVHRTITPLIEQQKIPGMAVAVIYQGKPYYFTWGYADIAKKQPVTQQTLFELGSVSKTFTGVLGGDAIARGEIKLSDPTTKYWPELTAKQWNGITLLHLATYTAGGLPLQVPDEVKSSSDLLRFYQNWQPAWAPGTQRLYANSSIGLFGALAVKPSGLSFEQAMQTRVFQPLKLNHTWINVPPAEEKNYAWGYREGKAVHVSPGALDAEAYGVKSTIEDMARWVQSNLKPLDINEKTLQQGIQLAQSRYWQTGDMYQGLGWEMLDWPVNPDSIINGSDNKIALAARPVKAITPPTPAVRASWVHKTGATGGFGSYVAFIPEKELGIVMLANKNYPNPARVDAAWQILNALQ
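E. coli AmpC (5.3 nM) in 20 mM phosphate pH 7.0 with 0.01% Triton X-100, preincubated 15 min RT with compound; nitrocefin (2 uL of 800 uM stock) hydrolysis followed by 480 nm absorbance every 20 s over 4 min.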
AmpC nodet inh = inhibitors of E. coli AmpC beta-lactamase without detergent; P00811; AmpC nitrocefin hydrolysis, absorbance 480 nm, no detergent; Potency, µM (series often up to 28.7 µM), without a hit: top-dose activity change, negative = inhibition; hit rate 1.8% among 71,000; note: % of control where 0% means no effect
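Enzyme, pH 7.0 phosphate. Compound titrations were pre-incubated with AmpC for 15 min at room temperature before nitrocefin (stock 800 uM) addition; product formation was recorded at 480 nm every 20 s for 4 min.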
Anthrax LT inh = inhibitors of anthrax lethal toxin internalization; Cells, anthrax lethal toxin internalization, FRET ratio (460/530); AID 912; hit rate 0.67% among 70,000; Potency, µM (doses to about 40 µM), for inactives: at the highest dose activity change, negative = inhibition, actives largely listed as inhibitors; note: % is set by controls: 0 for no effect and ±100 for the full control effect; nearly all actives have a fitted effect of over 50% in size
Prx2 Sm inh = blocks S. mansoni peroxiredoxin 2 enzymatic activity | Potency, µM | S. mansoni Prx2 activity coupled to TGR/GSH (TGR is thioredoxin glutathione reductase), NADPH fluorescence loss, qHTS | hit rate 0.07% among 65,000
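Purified S. mansoni TGR and Prx2 in pH 7.4 phosphate buffer with EDTA and Tween-20 were preincubated with compounds for 15 min. Further NADPH/GSH was added, then a 2.5 mM H2O2 aliquot initiated turnover, followed kinetically by NADPH fluorescence.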
Active calls of the source: *; ? = inconclusive; · = not tested or not shown; ! = a repeat was not active; [ ] = dose if it differs, or a comment. The list is not random: actives were taken first. Their share in the collection is about 2.4%. Unless noted, calls come from the whole dose curve. Potency is the fitted concentration of half-maximal effect.

SMILES	AmpC inh det	AmpC nodet inh	Anthrax LT inh	Prx2 Sm inh
CC(=O)Oc1ccc(C(c2ccc(OC(C)=O)cc2)c2ccccn2)cc1	12%	57%	0.16µM*	>57
CCOC(=O)N1CCN(c2c(NCCN3CCN(Cc4ccccc4)CC3)c(=O)c2=O)CC1	12%	4µM*[single pt active]	-10%	>57
CCOC(=O)C1=C(C)N=c2s/c(=C/c3ccco3)c(=O)n2C1c1cccc(OC)c1 (stereo not given)	6%	7.9µM*	?	>57
O=c1cc(-c2ccc(Cl)c(Cl)c2)[nH][nH]1	1%	13µM*[single pt active]	-12%	>57
c1ccc2c(c1)OC[C@@H](C1=NCCN1)O2	2%	31%	-4%	>57
Cc1noc(C)c1C(=O)N1CCC2(CC1)CN(c1ncccn1)C2	-1%	7%	7%	>57
COc1ccc(CCNc2ncnc3c2oc2ccccc23)cc1OC	-3%	59%	?	>57
N[C@@H](COP(=O)(O)O)C(=O)O	4%	16%	?	>57
c1ccc2c(-c3nnc4n3CCCCC4)c[nH]c2c1	0%	-1%	?	>57
O=C(NCCN1CCCC1)c1ccc(CS(=O)(=O)c2c(Cl)cccc2Cl)o1	13%	4µM*[single pt active]	-9%	>57
C[N+](C)(C)/N=C\c1ccc(O)c(O)c1	-3%[5.75 µM]	6%[5.75 µM]	?	>57
COc1ccc(C(C)(C)C)cc1NC(=O)Nc1ccc2c(c1)OCO2	0%	-4%	10µM*	>57
COc1ccccc1S(=O)(=O)Cc1ccc(C(=O)N2CCOCC2)o1	13%	3.2µM*[single pt active]	-1%	>57
Cc1ccnc(NC2c3ccccc3C(=O)N2Cc2ccccc2Cl)c1 (stereo not given)	12%	4µM*[single pt active]	-6%	>57
O=C(c1ccccc1)N1CCN(Cc2ccccc2Br)CC1	-5%	38%	3%	>57
CS(=O)(=O)c1ccc([C@H](O)[C@H](CF)NC(=O)C(Cl)Cl)cc1	13%[12.8 µM]	-10%[12.8 µM]	12%[3.58 µM]	>57
CCOC(=O)N1CCN(c2c(NCc3ccccc3OC)c(=O)c2=O)CC1	13%	4µM*[single pt active]	?	>57
CCOC(=O)c1c(C)[nH]c2ccc3c(c12)CN1CCc2cc(OC)ccc2[C@@H]1O3	-3%	22%	2.5µM*	>57
CCCN1CCN(CCCNC(=O)c2cc3c(=O)n(C)c4ccccc4c3n2C)CC1	12%	4µM*[single pt active]	13µM*	>57
Brc1ccccc1-c1nnc(CSc2nncn2-c2ccccc2)o1	-4%	11%	-1%	>57
Oc1cc(Cl)c(Cl)c(Cl)c1	10%	-17%	13µM*	·
CN1CSC2=C(C#N)C(c3cccc(OCc4ccccc4)c3)CC(=O)N2C1 (stereo not given)	13%	4µM*[single pt active]	?	>57
N#Cc1ccc(NC(=O)Nc2ccc(Cl)cc2)cc1	13%	?	4µM*	>57
O=C(O)/C=C\C(=O)Nc1ccc2c(c1)C(=O)c1cc(F)ccc1-2	-5%[5.75 µM]	-6%[5.75 µM]	-9%[8 µM]	>57
Oc1c(Cl)c(Cl)cc(Cl)c1Cl	7%	-18%	-5%	·
SMILES	AmpC inh det	AmpC nodet inh	Anthrax LT inh	Prx2 Sm inh
Cc1nc2cnc(N3CCOCC3)nc2n(CCc2ccccc2)c1=O	0%	89%	-8%	>57
NC(N)=NCCCCCCCCCCN=C(N)N	-2%	13%	-4%	>57
CCOc1ccc(-n2c(CC)nc3ccccc3c2=O)cc1	12%	3.2µM*[single pt active]	-17%	>57
CC1=C(C(=O)OC(C)C)C(c2ccccn2)n2ncnc2N1 (stereo not given)	14%	4µM*[single pt active]	14%	>57
CCC(C)NC(=O)CCC(=O)Nc1ccc2nc(N3CCOCC3)cc(C)c2c1 (stereo not given)	-4%	31%	6%	>57
CC(C)N(Cc1nc(-c2ccccc2)no1)C(=O)CSc1ccccc1	-1%	38%	-28%	>57
Cc1ccc(-c2nc(CS(=O)CC(=O)NCCCN3CC(C)CC(C)C3)c(C)o2)cc1 (stereo not given)	14%	4µM*[single pt active]	-7%	>57
COc1ccc(OC)c(C2CC(=O)N3CN(c4ccccc4F)CSC3=C2C#N)c1 (stereo not given)	12%	4µM*[single pt active]	-7%	>57
NCc1ccccc1CC(=O)N[C@@H]1C(=O)N2C(C(=O)O)=C(CSc3nnnn3CC(=O)O)CS[C@@H]12	-4%[12.8 µM]	-15%[12.8 µM]	1%[3.58 µM]	>57
CCCCNC(=O)CS(=O)Cc1nc(-c2cccc(C)c2)oc1C (stereo not given)	10%	4µM*[single pt active]	-8%	>57
CC(=O)OC1c2ccccc2C(=O)N1Cc1ccccc1Cl (stereo not given)	9%	4µM*[single pt active]	-5%	>57
COc1ccccc1S(=O)(=O)Cc1ccc(C(=O)N2CCN(c3ccccn3)CC2)o1	11%	4µM*[single pt active]	-13%	>57
Cn1c(Cn2c(=O)sc3ccccc32)nnc1SCC(=O)N1CCCCCC1	12%	4µM*[single pt active]	?	>57
O=c1c2ccccc2nc(SCc2nnc(-c3ccccc3Br)o2)n1-c1ccccc1	-2%	20µM*	15%	>57
CC(=O)OCC1=C(C(=O)[O-])N2C(=O)[C@@H](NC(=O)CCC[C@@H](N)C(=O)[O-])[C@@H]2SC1.[Zn+2]	-1%	1%	1%	>57
N=C(N)SCCc1ccc(OCc2ccc([N+](=O)[O-])cc2)cc1	-7%	16µM*	-19%	>57
O=C(NC1CCCC1)C1CCCN(S(=O)(=O)c2cccc3cccnc23)C1 (stereo not given)	14%	3.2µM*[single pt active]	-14%	>57
COc1ccc(N2CSC3=C(C#N)C(c4cc(OC)c(OC)cc4OC)CC(=O)N3C2)c(OC)c1 (stereo not given)	12%	96%	-13%	>57
C[C@@H](O)[C@H]1C(=O)N2C(C(=O)O)=C(S[C@@H]3CN[C@H](C(=O)N(C)C)C3)[C@H](C)[C@H]12	-1%[12.8 µM]	27%[12.8 µM]	0.5µM*	>57
CCc1nnc(NC(=O)CSc2nnc(COc3ccccc3C)o2)s1	-3%	13µM*[single pt active]	-2%	>57
COc1ccc(-c2cc(=O)c3c(O)cc(O)cc3o2)cc1	-5%[12.8 µM]	-20%[12.8 µM]	-5%[3.58 µM]	>57
O=C1c2ccccc2C(Nc2cccnc2)N1Cc1ccc2c(c1)OCO2 (stereo not given)	13%	3.2µM*[single pt active]	0%	>57
COC(=O)NC(/C(C(=O)OC)=C(\C)NCc1ccccc1)c1ccc(Cl)cc1 (stereo not given)	·	·	-10%[8 µM]	·
CC(C)N(Cc1nc(-c2ccccc2)no1)C(=O)Cc1ccccc1	11%	4µM*[single pt active]	-21%	>57
O=C(Nc1nccs1)C1CCN(S(=O)(=O)c2cccnc2)CC1	10%	-6%	0%	>57
SMILES	AmpC inh det	AmpC nodet inh	Anthrax LT inh	Prx2 Sm inh
CN(CC(=O)O)CC(=O)O	-2%[5.75 µM]	-14%[5.75 µM]	3%[8 µM]	>57
COc1ccccc1OCC(=O)N(Cc1nc(-c2ccc(Cl)cc2)no1)C(C)C	7%	160%	?	>57
Cc1cc(C)n2nc(SCC(=O)Nc3c(C)nn(-c4ccccc4)c3C)nc2n1	-4%	22%	-7%	>57
Nc1cccc2cc(S(=O)(=O)Nc3ccc(C(=O)O)cc3)ccc12	-7%[5.75 µM]	-13%[5.75 µM]	-3%[8 µM]	>57
COc1ccc(Oc2ncc3nc(-c4cn(C)c5ccccc45)c(=O)n(C)c3n2)cc1	0%	6%	?	>57
COc1ccc(N2CSC3=C(C#N)C(c4ccc(OC)c(OC)c4)CC(=O)N3C2)c(OC)c1 (stereo not given)	3%	48%	5%	·
CC(=O)c1ccc(NC(=O)c2cc(CC(C)C)on2)cc1	11%	4µM*[single pt active]	-16%	>57
